# From PubChem BioAssay (NCATS)
# Inconclusive results are not listed. A call without a number means that no potency is given here. Active and inactive are the calls of the source. Unless noted, the call rests on the fitted dose curve; in most records, active means well fitted curve in the direction sought with a large enough effect; inconclusive means small, poorly fitted or top-dose-only effect, or another doubt; inactive means no such curve, though single readings can be large; an effect the other way counts as inactive or inconclusive.
# Experiments:
# [1] = qHTS for differential inhibitors of proliferation of Plasmodium falciparum line 7G8 (AID 1815);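 further: parasite growth measured after three days of incubation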
# [2] = qHTS for differential inhibitors of proliferation of Plasmodium falciparum line GB4 (AID 1816);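 further: parasite growth measured after 72 h incubation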
# [3] = qHTS for differential inhibitors of proliferation of Plasmodium falciparum line 3D7 (AID 1876); further: potency means the concentration at half of the fitted maximal effect
# [4] = qHTS for differential inhibitors of proliferation of Plasmodium falciparum line D10 (AID 1877);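 further: parasites grown with compound for 72 h before DNA staining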
# [5] = qHTS for differential inhibitors of proliferation of Plasmodium falciparum line Dd2 (AID 1882);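 further: series mostly up to about 29 µM; compound exposure of 72 h on infected erythrocytes; nearly all actives have a fitted effect of over 65% in size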
# How it was run: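 SYBR Green I DNA fluorescence read-out, ex 485/em 535 nm. Signals were normalized to 0.29 uM artemisinin and DMSO wells, then corrected using vehicle-only plates flanking each stack. Parasite growth ran 72 h in erythrocytes before lysis.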
# [6] = qHTS for differential inhibitors of proliferation of Plasmodium falciparum line HB3 (AID 1886); conditions: Potency: Plasmodium falciparum HB3 proliferation inhibition;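 further: parasites grown with compound for 72 h before SYBR Green readout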; further: potency means the concentration at half of the fitted maximal effect
# [7] = qHTS Assay for Modulators of Human Peripheral Myelin Protein 22 (PMP22) Expression/Activity (AID 1967; active means well fitted curve in the direction sought with a large enough effect in the signal ratio; the % refers to the signal ratio)
# How it was run: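 MSC80 mouse Schwann cells stably carrying Pmp22 promoter–green click beetle luciferase plus EF-alpha–red luciferase control were dosed for 24h at 37 °C. Dual-colour luminescence was filter-overlap corrected; %Activity came from green/red ratio versus untreated cells.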
# [8] = qHTS for differential inhibitors of proliferation of Plasmodium falciparum line W2 (AID 1883); conditions: Plasmodium falciparum W2 proliferation inhibition;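 further: potency means the concentration at half of the fitted maximal effect; parasites grown with compound for 72 h before lysis and staining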
# [9] = qHTS Assay for Identification of Small Molecule Inducers of Hypoxia Response (AID 2120; active means well fitted curve in the direction sought with a large enough effect in the signal ratio, with a control signal flat, not every such curve was filed as active; the % refers to the signal ratio)
# How it was run: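 Induction of beta-lactamase reporter activity was measured in CellSensor HRE-bla ME-180 cells after 17 h compound treatment at 37 degrees C, using CCF4 substrate and the 460nm/530nm emission ratio to derive AC50 values.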
# [10] = biological target: Lysosomal alpha-glucosidase (Homo sapiens) (UniProt P10253); test: Confirmation of Inhibitors and Activators of Purified Human alpha-Glucosidase (AID 2115; active means well fitted curve in either direction with a large enough effect)
# Excerpt: NIH Chemical Genomics Center [NCGC]
# NIH Molecular Libraries Probe Production centers Network [MLPCN]
# Assay Submitter (PI): Wei Zheng
# Alpha-glucosidase is responsible for hydrolysis of terminal, non-reducing 1,4-linked alpha-D-glucose residues with release of alpha-D-glucose. It is a lysosomal hydrolase that is required for the degradation of a small percentage (1-3%) of cellular glycogen in human. Deficiency of this enzyme results in glycogen-storage disease type II (GSDII), also referred to as Pompe disease, an autosomal recessive disorder. Structurally normal glycogen is accumulated in lysosomes and cytoplasm in affected patients, primarily in muscle tissues. Excessive glycogen storage within lysosomes may interrupt normal functioning of other organelles and leads to cellular injury. In turn, this leads to enlargement and dysfunction of the entire organ involved (eg, cardiomyopathy and muscle weakness). […]
# This is a fluorogenic enzyme assay with 4-methylumbelliferyl-alpha-D-[…] as the substrate and human […] as the enzyme preparation. […] 4-methyllumbelliferone, can be excited at 365 nm and emits at 440 nm which can be detected by a standard fluorescence plate reader. […] The AC50 values were determined from concentration-response data modeled with the standard Hill equation. […]
# (6) Detect the assay plate in a ViewLux plate reader (PerkinElmer) with Ex=365 nm and Em=440nm. […]
compound,measurement,setting,value
CC(=O)OCC1=C(C(=O)O)N2C(=O)[C@@H](NC(=O)CSc3ccncc3)[C@H]2SC1,outcome,[1],inactive
same,outcome,[2],inactive
same,Potency,[3],inactive
same,outcome,[4],inactive
same,outcome,[5],inactive
same,Potency,[6],inactive
same,outcome,[7],inactive
NC(N)=NCc1cccc(I)c1,outcome,[1],inactive
same,Potency,[3],8.91 µM (active)
same,outcome,[5],inactive
same,Potency,[8],10 µM (active)
same,Potency,[6],6.31 µM (active)
OC[C@H]1O[C@@H]2O[C@H]3[C@H](O)[C@@H](O)[C@@H](O[C@H]4[C@H](O)[C@@H](O)[C@@H](O[C@H]5[C@H](O)[C@@H](O)[C@@H](O[C@H]6[C@H](O)[C@@H](O)[C@@H](O[C@H]7[C@H](O)[C@@H](O)[C@@H](O[C@H]8[C@H](O)[C@@H](O)[C@@H](O[C@H]1[C@H](O)[C@H]2O)O[C@@H]8CO)O[C@@H]7CO)O[C@@H]6CO)O[C@@H]5CO)O[C@@H]4CO)O[C@@H]3CO,outcome,[9],inactive
CCCCN1C[C@H](O)[C@@H](O)[C@H](O)[C@H]1CO,outcome,[10],inactive
CCCCC(CC)COC(=O)c1ccc(N(C)C)cc1 (centres undefined),outcome,[9],inactive
O=C(O)c1ccc(S(=O)(=O)N(Cl)Cl)cc1,outcome,[9],inactive
NCCNc1cccc2ccccc12,outcome,[9],inactive
C/C=C/c1ccc(O)c(OC)c1,outcome,[9],inactive
COc1cc([C@H]2Oc3cc([C@H]4Oc5cc(O)cc(O)c5C(=O)[C@@H]4O)ccc3O[C@@H]2CO)ccc1O,outcome,[9],inactive
COc1ccc(C(=O)c2ccccc2)c(O)c1,outcome,[9],inactive
NC(=O)c1ccccc1O,outcome,[9],inactive
CCOc1ccccc1C(N)=O,outcome,[9],inactive
CCOc1ccc(NC(C)=O)cc1,outcome,[9],inactive
COc1ccc(C(Cl)=C(c2ccc(OC)cc2)c2ccc(OC)cc2)cc1,outcome,[9],inactive
